Screens as filed in PubChem BioAssay.
In the library only some 4.3% were active in any assay of this set; here they are far more common.
uPA generation: inhibitors of cell surface uPA generation | Potency, µM (titrated, usually from 38.3 µM), usual class: inhibitors | actives 0.31% (n = 330,000) | cell surface uPA generation assay, qHTS; active = well fitted inhibition curve with a large enough effect; inconclusive = small, poorly fitted or top-dose-only effect; inactive = no such curve, though single readings can be large or run the other way; tested in mouse RAW 264.7 cells; also: nearly all actives have a fitted effect of over 55% in size
SW480 rerep: inducers of DNA re-replication in SW480 colon cancer cells; Potency, µM (top dose mostly 46.1 µM), most hits filed as activators; actives 1.8% (n = 340,000); SW480 DNA re-replication, Hoechst DNA content imaging, 48 h; also: nearly all actives have a fitted effect of over 55% in size
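First, 250 cells per well were seeded. Next, compound or vehicle (23 nL) was pinned in, plates sat 48 hr at 37 C. Finally Hoechst was added for 40 min before fluorescence scanning.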
MCF10A rereplic: induces DNA re-replication in MCF 10a normal breast cells; AID 624296; MCF 10A DNA re-replication, Hoechst nuclear intensity, 48 h; actives 2.9% (n = 350,000); Potency, µM (highest dose often 46.1 µM), actives largely listed as activators; also: nearly all actives have a fitted effect of over 50% in size
Giardia kill: kills Giardia lamblia | activity change, % at 7.66 µM, hits read low | actives 0.15% (n = 340,000) | AID 540267 | Giardia lamblia trophozoite viability; in the data active = activity change below about -80%; inconclusive = between about -30% and that limit;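 also: parasites exposed to compound for two days anaerobically before the ATP read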
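Giardia lamblia trophozoites (100 cells/well) were incubated with compounds for 48 h at 37 deg C under anaerobic conditions. Viability was read as ATP content by one-step luminescence after 15-30 min at room temperature.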
Each line names hits and unclear results; the compound was inactive in the other large screens. Unless noted, calls follow the shape of the dose curve; as a rule, active = well fitted activation curve with a large enough effect; inconclusive = small, poorly fitted or top-dose-only effect; inactive = no such curve, though single readings can be large or run the other way.

COc1ccc(-n2cc(-c3ccccc3)[nH]c2=S)c(OC)c1	uPA generation inconclusive, SW480 rerep 18µM, MCF10A rereplic 16µM
Cc1nc(SCc2nc3cc(Cl)c(F)cc3[nH]2)c2oc3ccccc3c2n1	uPA generation inconclusive, SW480 rerep inconclusive, MCF10A rereplic inconclusive
Nc1nc(SCc2ccccn2)c2ncn(C3OC(CO)C(O)C3O)c2n1 (centres undefined)	none
CCN(CC)C(=O)Cn1c(C)c(/C=C/c2cc[n+](C)cc2)c2ccccc21	none
CCOC(=O)C(NC(=O)c1ccccc1)C(C)(C)SCc1ccccc1 (centres undefined)	none
CCN1C(=O)c2cccc3c(NC(=O)c4ccc5c(c4)OCCO5)ccc1c23	SW480 rerep inconclusive, MCF10A rereplic 26µM
CCN(CC)CCNC(=O)c1ccc(N2CCCCC2)c(NS(=O)(=O)c2ccc(C)cc2)c1	SW480 rerep 25.9µM
CC1CCc2c(sc(Nc3nc4c(F)cccc4s3)c2C(N)=O)C1 (centres undefined)	SW480 rerep inconclusive, MCF10A rereplic 7.31µM
[O-][n+]1c2ccccc2c2n1CCCN=C2c1ccc(Cl)cc1	Giardia kill -84
O=C1C=C(Nc2ccc(Cl)cc2)CC(c2ccccc2)C1 (centres undefined)	SW480 rerep inconclusive, MCF10A rereplic 16µM
CCC(=O)Nc1nc(C)c(-c2csc(Nc3cccc(O)c3)n2)s1	SW480 rerep inconclusive, MCF10A rereplic 21µM
COc1ccc(CCn2c(N)c(C(=O)NCc3ccco3)c3nc4ccccc4nc32)cc1	SW480 rerep inconclusive, MCF10A rereplic inconclusive
CCCCCCOc1ccc(C(=O)O)cc1C#N	MCF10A rereplic 18.4µM
CC(C)(C)c1ccc(C(=O)Nc2cccc3ncccc23)cc1	SW480 rerep inconclusive
CCOC(=O)C1CCN(C(=O)C(C)Sc2nnc3ccccn23)CC1 (centres undefined)	none
CCCCn1c(/N=C/c2c[nH]c3ccccc23)nc2ccccc21	SW480 rerep 18µM, MCF10A rereplic 12µM
COc1ccccc1C1CC(=O)Nc2cc3c(cc21)OCCO3 (centres undefined)	uPA generation inconclusive, SW480 rerep 2.06µM, MCF10A rereplic 3.66µM
Cc1cccc(-n2c(=O)c(C#N)cc3c(=O)n4ccccc4nc32)c1	SW480 rerep 16.4µM, MCF10A rereplic inconclusive
COc1cccc(CNc2ccc(N3CCCCC3)cc2)c1OC	SW480 rerep inconclusive, MCF10A rereplic inconclusive
CCSc1nc2cc(OC)c(OC)cc2c(=O)n1CCc1ccccc1	none (no result: uPA generation)
CCCN1CCC(=O)N(C(CSc2ccc(OC)cc2)CC(C)C)CC1 (centres undefined)	none (no result: uPA generation, SW480 rerep, MCF10A rereplic)
COc1cc(-c2nc3ccc4ccccc4c3c3c2CCC3)cc(OC)c1O	SW480 rerep inconclusive, MCF10A rereplic 14.6µM
Cc1ccc(C2(c3ccc(C)cc3)CC2C(=O)NC(C)C)cc1 (centres undefined)	none
Cc1ccc(S(=O)(=O)N(C)C)cc1NC(=O)CCCNC(=O)c1ccc(Cl)cc1	none
COc1ccc2c(c1)sc1nc(-c3ccccc3)cn12	SW480 rerep inconclusive, MCF10A rereplic inconclusive, Giardia kill -91
CSc1ccc(Cl)c(C(=O)Nc2ccc(C)cn2)c1	SW480 rerep 26µM, MCF10A rereplic inconclusive
Cc1ccc(C(=O)Nc2cccc(NC(=O)c3cccs3)c2)c(C)c1	uPA generation 13µM
COc1ccc(OC)c(NC(=S)N2c3ccccc3CC2C)c1 (centres undefined)	MCF10A rereplic inconclusive
O=C(Nc1ccc(Cl)cc1Cl)c1cccc(N2C(=O)C=CC2=O)c1	SW480 rerep 8.2µM, MCF10A rereplic 13µM
Cn1c2c(c3cnc4cc(Cl)ccc4c31)CNCC2	none (no result: uPA generation, SW480 rerep, MCF10A rereplic)
Cc1nc(C)c(-c2csc(Nc3ccccn3)n2)s1	none
O=C(NC1CCCCCC1)c1cc2c(=O)n3ccccc3nc2s1	SW480 rerep 18µM, MCF10A rereplic 21µM
COc1ccc(C)cc1NC(=O)CN(C)S(=O)(=O)c1cnc[nH]1	SW480 rerep inconclusive, MCF10A rereplic 23µM
O=C(Nc1c(Cl)cc([N+](=O)[O-])cc1Cl)c1cc(Cl)cc(Cl)c1O	none (no result: uPA generation, SW480 rerep, MCF10A rereplic)
Cc1cccc(CCN2C(N(C)C)=NC[C@@H]2Cc2ccccc2)c1	uPA generation 10µM, MCF10A rereplic inconclusive
COc1ccc(C(=O)Nc2nc(CC(=O)NCCc3ccccc3OC)cs2)cc1	none
COc1ccccc1/C=C/C(=O)c1ccc(NC(C)=O)cc1	MCF10A rereplic 16.4µM
Cc1ccc(C(C(=O)NCc2ccc(F)cc2)N(Cc2ccco2)C(=O)c2snc(C(N)=O)c2N)o1 (centres undefined)	MCF10A rereplic 16µM
COc1cccc(C2c3cc4c(cc3OC(C)(N3CCCC3)C2C)OCO4)c1O (centres undefined)	SW480 rerep 18.4µM, MCF10A rereplic inconclusive
CC(CN1CCN(CC(C)C(=O)c2ccccc2)CC1)C(=O)c1ccccc1 (centres undefined)	none
CN(Cc1cc(Cl)cc(Cl)c1O)Cc1c(O)ccc2ccccc12	SW480 rerep inconclusive, MCF10A rereplic 23µM
CC(=O)NC1CCCc2c1cnn2-c1ccc(C(C)(C)C)cc1 (centres undefined)	none
CCOc1ccc(-c2nc3scc(-c4cccs4)c3c(=O)[nH]2)cc1	MCF10A rereplic 1.5µM
Cc1cc(C)cc(-n2ncc3c2CCCC3NC(=O)c2ccccc2N2CCOCC2)c1 (centres undefined)	SW480 rerep 21µM, MCF10A rereplic inconclusive
CC(C)C(=O)N1CCN(c2nc(-c3ccccc3)c3c(c2C#N)CCCC3)CC1	SW480 rerep inconclusive, MCF10A rereplic 18µM (no result: uPA generation)
CC(=O)c1ccc2c3c(cc(C)c2c1)CCCC3	MCF10A rereplic 21µM
O=c1c2ccccc2sn1-c1ccc(Cl)c(S(=O)(=O)N2CCOCC2)c1	none (no result: uPA generation, SW480 rerep, MCF10A rereplic)
CCOc1ccccc1-c1cc(C(=O)N/N=C/c2cccnc2)c2ccccc2n1	none
CCCN(C(=O)Cn1ncc2c([nH]c3ccccc32)c1=O)c1ccccc1C	SW480 rerep inconclusive
CCN(CC)CCNC(=O)Cn1cnc2sc(C)c(S(=O)(=O)N3CCN(c4ncccn4)CC3)c2c1=O	none
C[C@H]1C[C@@H]2[C@@H]([C@@H](O)C[C@@]3(C)[C@H]2CC[C@]3(O)C(=O)CO)[C@@]2(C)C=CC(=O)C=C12	none (no result: uPA generation, Giardia kill)
O=C(Nc1ccc(Oc2cccc(C(F)(F)F)c2)nc1)c1ccco1	none
COc1ccc(NC(=O)C23CCC(C)(C(=O)O2)C3(C)C)cc1 (centres undefined)	SW480 rerep 5.2µM, MCF10A rereplic 0.52µM
O=C(CNC(=O)c1n[nH]c2ccccc12)Nc1ccc(F)c(F)c1F	none
Cc1cccc(NC(=O)c2ccc(N3CCCCC3)c([N+](=O)[O-])c2)n1	MCF10A rereplic 10µM
Cc1ccc(NCC(=O)N/N=C\c2ccc([N+](=O)[O-])o2)cc1	uPA generation inconclusive, Giardia kill -106
CC(C)CNc1ncnc2oc(-c3ccco3)c(-c3ccco3)c12	none (no result: uPA generation, SW480 rerep, MCF10A rereplic)
Cc1ccc(-n2cc(C(=O)c3ccc(N4CCN(C)CC4)cc3)nn2)cc1Cl	MCF10A rereplic 0.73µM
Cc1ccc(S(=O)(=O)Nc2ccccc2N2CCOCC2)cc1	SW480 rerep inconclusive, MCF10A rereplic inconclusive
O=C(NC(=S)Nc1ccc(N2CCCCC2)c(Cl)c1)c1ccc2c(c1)OCCO2	SW480 rerep inconclusive, MCF10A rereplic 9.2µM
Cc1ccc(C(=O)NCC(=O)NCC(c2cccs2)N(C)C)cc1C (centres undefined)	none
CC1(C)COC(/C=C/c2ccc([N+](=O)[O-])cc2)=N1	SW480 rerep 16µM, MCF10A rereplic 16µM
